Spn MK inh: S. pneumoniae MK inhibitors, primary screen, biochemical, PK/LDH-coupled NADH absorbance; 65,000 compounds, 0.48% hits; purified MK, PK/LDH-coupled NADH absorbance 340 nm; mevalonate kinase [Streptococcus pneumoniae D39]; inhibition, % at 10 µM;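 active = ranked among the strongest by inhibition in the single 10 µM screen, a fixed top-ranked set picked for dose follow-up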
PMK inhibit: S. pneumoniae PMK inhibitors, primary screen, biochemical, mevalonate pathway, pilot trial included | AID 539, 2006 | inhibition, % at 10 µM | phosphomevalonate kinase (Streptococcus pneumoniae D39) | purified PMK, PK/LDH-coupled NADH absorbance 340 nm | 65,000 compounds, 0.49% hits;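 active = top-ranked compounds by inhibition in the single 10 µM screen, taking a fixed number of the strongest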;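 also: 0% = full reaction with DMSO carrier and 100% = background rate without enzyme reaction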
NADH coupling: inhibitors of PK/LDH coupling enzymes, profiling panel, artefact control, biochemical, MLSMR library. coupled PK/LDH NADH assays, four targets. IC50, µM (highest dose often 10 µM), without a hit: top-dose inhibition. 65,000 compounds, 0.02% hits;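 active = single-dose screening hits from any of four coupled enzyme assays that gave an IC50 when retested across doses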;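 also: the DPM-DC format reads NADH fluorescence rather than 340 nm absorbance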
Abs 340nm: compound light absorbance at 340 nm, profiling panel, artefact control, biochemical, MLSMR library, data from PS, PMK, MK assays; AID 708, 2007; 65,000 tested, under 10 active; fold change at 10 µM; compound absorbance at 340 nm, fold over control;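 active = at 10 µM dose, initial 340 nm absorbance at least 2 fold that of control wells; inactive = change under 2 fold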;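 also: initial absorbance extrapolated from kinetic A340 decline of NADH oxidation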
DPM-DC inhibit: S. pneumoniae DPM-DC inhibitors, primary screen, biochemical, PK/LDH-coupled NADH fluorescence; purified DPM-DC; calls only at 10 µM; 65,000 compounds, 0.49% hits;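 active = the 320 compounds with the highest percent inhibition in the single-dose primary screen, excluding strongly autofluorescent ones, cut at about 32% in these data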;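 also: kinetic rate of NADH fluorescence loss reporting ADP formed by the decarboxylase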
Autofluor 339: intrinsic fluorescence of library compounds, ex339/em460 – biochemical, MLSMR library, data from DPM-DC assay, artefact control, profiling panel; compound autofluorescence, ex339/em460 nm, NADH buffer; active compounds read high; 1 = no-compound wells, NADH background; fluorescence fold increase at 10 µM; 65,000 compounds, 5.5% hits;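 active = at 10 µM, mean starting fluorescence two-fold or more over control wells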;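 also: signal is the first read of a kinetic run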
* hit, by the source's call; i = inactive; . = no result given; + = active, no number. Hits are enriched below; roughly 6.8% of the tested compounds scored in any of these assays.

SMILES | Spn MK inh | PMK inhibit | NADH coupling | Abs 340nm | DPM-DC inhibit | Autofluor 339
CCOC(=O)CSc1nc2ccccc2c(=O)n1CC1CCCO1 (centres undefined) | 0 | 11 | 4% | 1.1 | i | 1.2
CC(C)N1CCC2(CC1)N=C(c1ccc3c(c1)OCO3)CC(c1cc(Cl)ccc1O)N2 (centres undefined) | 6 | 9 | 5% | 1 | i | 1.1
COc1cc(-c2nnc(-c3ccncc3)o2)ccc1OCc1ccccc1 | 15 | 11 | 9% | 1.1 | i | 2.4*
CN1CCN(C(=O)c2cnn3c(C(F)F)cc(C4CC4)nc23)CC1 | 9 | 0 | 4% | 0.99 | i | 1.1
Cc1cccn2c(=O)c3cc(C(=O)Nc4ccc(N(C)C)cc4)n(C)c3nc12 | 5 | 7 | 4% | 1.1 | i | 1.3
COc1ccc(-c2nn3c(-c4ccco4)nnc3s2)cc1OC | 11 | 8 | 17% | 1.1 | + | 1.5
CCCCOc1ccc(-c2nnc(-c3ccncc3)o2)cc1 | 10 | 15 | 14% | 1 | i | 3*
Cc1cccc(-c2nc(CS(=O)CC(=O)N3CCCCC3)c(C)o2)c1 (centres undefined) | 5 | 4 | 7% | 1 | i | 0.89
COC(=O)c1cc(Cc2ccc(N)c(C(=O)OC)c2)ccc1N | 4 | 5 | 5% | 1.1 | . | 2.1*
CCc1nc2ccccc2n1Cc1ccc(OC)c(OC)c1 | 2 | 2 | 1% | 1 | i | 1.1
CCCCOC(=O)CSC1=C(C#N)C(c2ccccc2OC)C(C#N)C(=O)N1 (centres undefined) | 78* | 3 | 27% | 0.99 | i | 1.1
CC[C@H]1OC(=O)C[C@@H](O)[C@H](C)[C@@H](O[C@@H]2O[C@H](C)C[C@H](N(C)C)[C@H]2O)[C@@H](CC=O)C[C@@H](C)C(=O)C=C[C@]2(C)O[C@H]2[C@@H]1C | 5 | 7 | 1% | 0.99 | i | 1.1
Cc1ccc(-c2cc(C(=O)Nc3cccnc3)c3ccccc3n2)o1 | 15 | 0 | 8% | 1.1 | . | 2.2*
N#Cc1c2c(c(NCCN3CCOCC3)n3c1nc1ccccc13)CCCC2 | 5 | 21 | 9% | 0.99 | i | 1.8
CCOCC(=O)Nc1ccc(S(=O)(=O)NCCc2ccccc2)cc1 | 5 | 8 | 4% | 1 | i | 1.1
CCOC(=O)N1CCC(NC(=O)c2cnn3c(C(F)(F)F)cc(-c4cccc(OC)c4)nc23)CC1 | 12 | 3 | 8% | 1.1 | . | 3.8*
CC1(C)Cc2nc3sc4c(SCC(=O)NCc5ccco5)ncnc4c3cc2CO1 | 0 | 1 | 0% | 1.1 | i | 1.1
Fc1cc(F)c(F)c(SCCc2ccncc2)c1F | 0 | 3 | 1% | 0.98 | i | 1
CCc1nc(NC(C)C)c2oc3ccccc3c2n1 | 15 | 0 | 5% | 1 | i | 1.1
CCOC(=O)c1sc(NC(=O)COC(=O)c2ccco2)nc1C | 9 | 11 | 7% | 1.1 | i | 1.1
CCc1ccc(-c2ccc(C(=O)O)cc2)nc1 | 0 | 17 | 6% | 1 | i | 1
COc1cc(NC(=O)c2cc3ccccc3o2)c(OC)cc1Cl | 5 | 10 | 8% | 1.1 | . | 2.2*
Cc1ccc2cc(-c3noc(C4CCCCC4)n3)c(=O)[nH]c2c1 | 0 | 0 | 0% | 1.1 | . | 2.2*
Cn1c(=O)c(C(=O)Nc2cnccn2)c(O)c2ccccc21 | 6 | 1 | 2% | 1.1 | i | 1.1
CCCCn1c(SCC(=O)Nc2cccc(OC)c2)nc2ccc(N3CCOCC3)cc2c1=O | 3 | 2 | 3% | 1.1 | i | 3.1*
COn1c(C)c(C(C)=O)c2c3nonc3ccc21 | 11 | 14 | 15% | 1 | i | 3*
CCc1nc2ccccc2n1Cc1cc(=O)n2cc(C)ccc2n1 | 0 | 16 | 10% | 1.1 | i | 3.4*
COc1ccc(-c2nc(C)sc2CC(=O)O)cc1 | 10 | 4 | 5% | 0.98 | i | 1
COc1ccc(OC)c(NC(=O)c2c(NC(=O)CNCc3ccco3)sc3c2CCC3)c1 | 0 | 0 | 0% | 1.1 | . | 2.3*
CNC(=O)c1cc2c(=O)n3cccc(C)c3nc2n(C(C)C)c1=N | 4 | 0 | 2% | 1.1 | . | 3.8*

Compound activity deposited in PubChem by SRMLSC.
